ROC1-CUL1 inh = blocks human RBX1-Cullin-1 di-ubiquitin formation; inhibition, % at 10 µM; 0.6% of 140,000 active; P62877+Q13616; in vitro K48 di-Ub FRET, acceptor:donor ratio, 45 min; in the data active means inhibition above about 25%
Target sequence (P62877 whole entry, looked up): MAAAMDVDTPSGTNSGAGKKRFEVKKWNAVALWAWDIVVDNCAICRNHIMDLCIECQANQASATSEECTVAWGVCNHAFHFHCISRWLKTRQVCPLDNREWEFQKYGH
Target sequence (Q13616 whole entry, looked up): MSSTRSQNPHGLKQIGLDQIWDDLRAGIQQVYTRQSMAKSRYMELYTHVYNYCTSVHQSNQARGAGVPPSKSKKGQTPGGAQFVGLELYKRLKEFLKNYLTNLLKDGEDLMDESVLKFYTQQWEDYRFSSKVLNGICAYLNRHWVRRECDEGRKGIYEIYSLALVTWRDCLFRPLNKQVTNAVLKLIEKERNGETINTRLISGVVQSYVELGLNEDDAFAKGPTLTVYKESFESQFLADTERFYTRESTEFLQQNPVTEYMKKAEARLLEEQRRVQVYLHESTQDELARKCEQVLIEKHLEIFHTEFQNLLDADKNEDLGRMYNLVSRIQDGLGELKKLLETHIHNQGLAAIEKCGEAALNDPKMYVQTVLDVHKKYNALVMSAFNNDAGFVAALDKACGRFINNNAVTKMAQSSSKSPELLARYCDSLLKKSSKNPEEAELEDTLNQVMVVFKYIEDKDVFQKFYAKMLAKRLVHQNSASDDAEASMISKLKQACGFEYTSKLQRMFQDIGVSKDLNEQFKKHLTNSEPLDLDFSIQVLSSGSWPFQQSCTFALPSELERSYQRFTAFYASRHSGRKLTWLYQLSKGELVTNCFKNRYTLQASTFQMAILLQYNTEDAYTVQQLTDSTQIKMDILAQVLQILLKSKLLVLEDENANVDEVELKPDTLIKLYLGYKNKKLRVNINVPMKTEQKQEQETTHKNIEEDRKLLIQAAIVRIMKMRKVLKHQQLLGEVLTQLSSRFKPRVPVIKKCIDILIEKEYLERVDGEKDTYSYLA
* marks the source's active call; other numbers are inactive results. The full list was thinned out, with hits kept by preference.

SMILES	ROC1-CUL1 inh
FC(F)(F)c1nc(Nc2ccc(Br)cc2)sc1-c1ccccc1	3
O=C1CC(CSCc2ccc(Cl)cc2)=NC(=O)N1	5
COc1ccc(CC(=O)Nc2ccc(S(=O)(=O)Nc3cc(OC)nc(OC)n3)cc2)cc1	35*
O=C1NC(=S)N(c2ccc(Br)cc2)C(=O)/C1=C/c1ccc(F)cc1	0
CC(=O)NS(=O)(=O)c1ccc(Br)cc1	-3
O=C(O)c1cc(-c2ccc(CC3=NC(=O)N(Cc4ccccc4)C3=O)o2)ccc1Cl	58*
O=C(O)c1cccc(-n2cccc2/C=C2\SC(=O)N(Cc3ccccc3F)C2=O)c1	8
COc1cc(/C=C2/C(=O)NN(c3ccc(C)c(Cl)c3)C2=O)cc(Cl)c1O	19
COc1cc(/C=c2/sc3n(c2=O)C(c2ccccc2Cl)C2=C(N=3)c3ccccc3CC2)ccc1OCc1ccc2c(c1)OCO2 (stereo not given)	-1
Cc1cccc(C)c1NC(=O)CN1C(=O)S/C(=C\c2cccn2-c2cccc(C(=O)O)c2)C1=O	-3
O=C1NN(c2cccc(Br)c2)C(=O)/C1=C\c1cccc(OC(=O)c2cccs2)c1	87*
CCOc1cccc(C(=O)N2CCN(Cc3ccc(F)cc3)CC2)c1	-2
N=C1/C(=C/c2ccc(-c3ccccc3)o2)C(=O)N=C2SC(C(F)(F)F)=NN12	60*
CC1CCc2cc(F)ccc2N1C(=O)c1ccc(Cl)c(Cl)c1 (stereo not given)	10
CC(=O)N=C1CC(=NS(=O)(=O)c2ccc(C)cc2)CC(=NC(C)=O)C1=O	-1
Cc1cccc(OCCCOc2ccc(Br)cc2/C=C2\C(=O)NN(c3ccccc3)C2=O)c1	57*
CCN=C1CC=C(Br)C=C(C(=O)/C=C/c2cccc(Cl)c2Cl)C1=O	22
Nc1c2c(nc3ccc(Cl)cc13)CCC2	6
CCc1ccc(OCC(=O)NC(=S)Nc2cccc(C(C)=O)c2)c(Br)c1	4
C[C@H](CCC(=O)O)[C@H]1CCC2C3CC[C@@H]4C[C@H](OC=O)CC[C@]4(C)C3CC[C@@]21C (stereo not given in full)	2
CSc1nccc(N2C[C@H]3OC(=O)N(CCN4CCCCC4)[C@H]3C2)n1	-1
O=C(COC(=O)c1ccc(NC(=O)c2ccc(Br)cc2)cc1)c1ccccc1	3
N#CC1=CC2CCCC2=NC1=S (stereo not given)	106*
CCOC(=O)/C(C#N)=C\c1cn[nH]c1-c1ccc(OC)c(OC)c1	5
Cc1ccc(-c2nc3cc(NC(=O)c4oc5ccc(C)cc5c4C)ccc3o2)cc1	-4
SMILES	ROC1-CUL1 inh
CCOC(=O)c1cc(C(C)=O)n2ccc3ccccc3c12	6
CCOC(=O)C#CCN1C(=O)c2ccccc2C1=O	40*
O=C(CC(F)(F)F)N1CCC2(CCCN(Cc3ccc(F)cc3)C2)C1 (stereo not given)	-5
CCCCOC(=O)c1cc(-c2ccc(CC3=NC(=S)NC3=O)o2)ccc1Cl	1
CCOc1cc(/C=C2\C(=O)NN(c3ccccc3)C2=O)cc(Br)c1OCCCOc1cccc(C)c1	35*
CCCCCCCCCCCC[n+]1ccc(/C=C/c2ccc(N(C)C)cc2)cc1	62*
COc1cccc(/C=C2\C(=O)N(c3ccc(S(N)(=O)=O)cc3)N=C2C)c1	97*
O=C(NCCSCc1c(Cl)cccc1Cl)c1ccco1	-8
COc1ccc(C2C3=C(CC(c4ccc(OC)c(OC)c4)CC3=O)N=C(C)C2C(=O)OC2CCCC2)cc1O (stereo not given)	2
Cc1oc2cc(OC(C)C)ccc2c(=O)c1Oc1ccccc1F	0
CC(NC(=O)c1ccccc1F)c1ccccc1 (stereo not given)	-12
CCOc1c(Br)cc(/C=C2/C(=O)N(c3cccc(C(=O)O)c3)N=C2C)cc1OC	91*
CCCC1CCc2c(sc(NC(=O)c3cc(C)on3)c2C(N)=O)C1 (stereo not given)	-3
Cc1ccc(C2c3c(n[nH]c3C)OC(=N)C2C#N)o1 (stereo not given)	5
O=C(c1ccccc1)c1ccccc1Nc1nc(Cl)nc(Cl)n1	4
CS(=O)(=O)N(CC(=O)N1CCc2ccccc2C1)c1cccc(Cl)c1Cl	8
O=C(Nc1ccc(-c2cscn2)cc1)C1CCCN(Cc2cccc(O)c2)C1 (stereo not given)	3
CCOc1ccc(S(=O)(=O)Nc2cc3c(C(=O)OC)c(COC)oc3c3ccccc23)cc1	4
COc1cc(/C=C2\C(=O)NN(c3ccccc3)C2=O)cc(I)c1OCCCOc1ccc(Cl)cc1	0
C=CCC(O)(CC=C)CNC1CCN(c2ccc(NC(=O)CCc3ccccc3)cc2)CC1	-5
CCOC(=O)CN1CCN(Cc2cccc(Cl)c2)CC1	9
COc1ccc(OCc2nc(C(=O)NCc3cn(C)nc3C)co2)cc1	-5
COC(=O)c1cnn(-c2cc(Oc3ccccc3F)ncn2)c1N	1
CC(=O)Nc1ccc2occc2c1	-12
CCN(CC)CCN=CC1C(=O)N(c2c(Cl)cccc2Cl)c2ccccc21 (stereo not given)	4
SMILES	ROC1-CUL1 inh
O=C(N/N=C/c1cc([N+](=O)[O-])ccc1O)c1ccccn1	-13
O=C1N=C(Cc2ccc(-c3ccccc3)o2)C(=O)N1Cc1ccc(Cl)cc1	6
CC(=O)N=C1C(=O)c2ccccc2C(=O)C1NCCOc1ccccc1 (stereo not given)	-4
CCCC1=NN(c2ccccc2)C(=O)C1C1c2ccccc2Oc2c1c(CCC)nn2-c1ccccc1 (stereo not given)	-9
CCc1ccc(C2C(C(=O)Nc3ccccc3OC)C(C)=Nc3nc(SCc4ccccc4)nn32)cc1 (stereo not given)	-1
Cc1ccc(C(=O)O)cc1-c1ccc(CC2=NC(=O)N(c3ccc(Cl)cc3)C2=O)o1	50*
C(=C1Sc2ccccc2S1)c1ccco1	57*
CC(C)(C)CC(=O)NCCC1=CCCCC1	1
CN(C(=O)c1nn2c(c1Cl)NC(c1cccs1)CC2C(F)(F)F)c1ccc(OC(F)(F)F)cc1 (stereo not given)	0
CCN1C(=O)/C(=C/c2ccc(-c3ccc(Cl)c(C(=O)O)c3)o2)C(=O)NC1=S	87*
CCOc1ccc(C(=O)Nc2nc(C)cc(C)n2)cc1	0
COc1ccc2c(c1)Cc1sc(NC(=O)c3cccc(Br)c3)nc1-2	-18
Cc1ccnc(NC(=O)c2ccc(Cl)cc2Cl)c1	6
Cc1nn(C)cc1/C=C1\SC(=S)NC1=O	-2
O=C1N=C(Cc2ccc(N3CCCCC3)cc2F)C(=O)N1Cc1ccccc1	-2
COc1ccc(-c2ccc3c(N)c(C(=O)NCCc4ccccc4Cl)sc3n2)cc1	2
CCc1[nH]nc2c1C(c1ccc(OC)cc1)C(C#N)C(=N)O2 (stereo not given)	2
CCc1ccc(N2C(=O)/C(=C/c3cccn3-c3cccc(C(=O)O)c3)C(=O)NC2=S)cc1	21
COc1ccc(OC)c(NC(=O)c2c(NCc3sccc3C)sc3c2CCCCC3)c1	3
Cc1cc(Br)cc(C)c1NC(=O)CN1CCCCC1	6
CN(C)NC(=O)C12CCC(C)(C(=O)C1=O)C2(C)C (stereo not given)	-5
Cc1cc(/C=C2\C(=O)NC(=O)N(c3ccc(Cl)c(Cl)c3)C2=O)c(C)n1-c1cccnc1	40*
CN(c1ncccc1CNC(=O)CCN1CCCCO1)C1CCCCC1	9
Cc1cccc(OCC(=O)NNC(=O)CCCCC(=O)NNC(=O)COc2cccc(C)c2)c1	2
C#CC1(OC(C)=O)CCC(c2ccccc2)CC1 (stereo not given)	-6
Cc1sc2nc(-c3ccccc3)[nH]c(=O)c2c1C	7
